KDM4E inh: qHTS Assay for Inhibitors of Human Jumonji Domain Containing 2E (JMJD2E); Lysine-specific demethylase 4E (Homo sapiens), B2RXH2; JMJD2E catalytic domain, FDH-coupled NADH fluorescence (FDH is formaldehyde dehydrogenase); Potency, µM (doses to about 57.1 µM), usual class: inhibitors; actives 1.6% (n = 230,000); AID 2147, 2009; active = well fitted inhibition curve with a large enough effect, not every such curve was filed as active; inconclusive = small, poorly fitted or top-dose-only effect, or another doubt; inactive = no such curve, though single readings can be large or run the other way; note: nearly all actives have a fitted effect of over 50% in size
TDP1 inh: qHTS Assay for Inhibitors of Tyrosyl-DNA Phosphodiesterase (TDP1); Potency, µM (titrated, usually from 130 µM), most hits filed as inhibitors; recombinant TDP1, AlphaScreen DNA substrate cleavage; actives 0.28% (n = 350,000); AID 485290, 2010; Tyrosyl-DNA phosphodiesterase 1 (Homo sapiens), Q9NUW8; note: nearly all actives have a fitted effect of over 40% in size
Target sequence (Q9NUW8 whole entry, looked up): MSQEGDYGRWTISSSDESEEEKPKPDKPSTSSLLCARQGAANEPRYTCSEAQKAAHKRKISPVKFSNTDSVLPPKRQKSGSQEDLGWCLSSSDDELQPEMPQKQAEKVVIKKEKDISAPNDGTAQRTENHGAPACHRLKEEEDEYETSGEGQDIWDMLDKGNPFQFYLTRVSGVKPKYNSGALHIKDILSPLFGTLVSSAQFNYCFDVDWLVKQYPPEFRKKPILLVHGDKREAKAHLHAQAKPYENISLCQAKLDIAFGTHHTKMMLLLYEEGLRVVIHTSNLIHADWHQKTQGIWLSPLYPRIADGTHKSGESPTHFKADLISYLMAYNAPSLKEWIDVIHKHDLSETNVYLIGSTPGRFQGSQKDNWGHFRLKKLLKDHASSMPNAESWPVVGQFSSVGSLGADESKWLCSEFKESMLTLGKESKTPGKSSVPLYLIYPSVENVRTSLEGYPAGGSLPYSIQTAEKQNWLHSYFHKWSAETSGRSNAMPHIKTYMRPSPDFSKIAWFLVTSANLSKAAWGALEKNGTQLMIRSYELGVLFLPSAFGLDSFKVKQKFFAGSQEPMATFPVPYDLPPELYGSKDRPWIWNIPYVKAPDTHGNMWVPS
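E. coli-derived human Tdp1, 1 nM final. Cpd preinc 15 min RT; substrate 15 nM final, 5 min RT; AS bead mix 10 ug/ml final, 10 min RT. Signal loss = tyrosine-FITC cleavage. No-enzyme wells = max signal.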
L3MBTL1 inh: qHTS Assay for the Inhibitors of L3MBTL1; Lethal(3)malignant brain tumor-like protein 1 (Homo sapiens), Q9Y468; AlphaScreen L3MBTL1–H3K9me1 peptide binding; Potency, µM (series often up to 57.1 µM), most hits filed as inhibitors; actives 0.66% (n = 230,000); note: nearly all actives have a fitted effect of over 60% in size
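First, the protein-peptide complex forms for 30 min at room temperature (L3MBTL1 50 nM, biotinylated H3K9me1 peptide 75 nM). Next, compounds are pin-transferred and incubated 30 min. Finally, AlphaScreen beads are added and read after 30 min.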
APE1 inh-1: qHTS Assay for Inhibitors of the Human Apurinic/apyrimidinic Endonuclease 1 (APE1) | recombinant APE1, TAMRA/BHQ-2 abasic DNA cleavage fluorescence | Potency, µM (doses to about 65.8 µM), actives largely listed as inhibitors | actives 0.35% (n = 350,000); note: nearly all actives have a fitted effect of over 55% in size
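Activity was derived from the fluorescence gain between first and third kinetic reads (60 s intervals, ex 525/em 598 nm) after 50 nM THF-abasic TAMRA/BHQ-2 duplex was added to 0.75 nM APE1 preincubated 15 min with compound.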
RECQ1 inh: qHTS Assay for Inhibitors of RecQ-Like Dna Helicase 1 (RECQ1); RECQ1 DNA unwinding, red fluorescence kinetic read; ATP-dependent DNA helicase Q1 (Homo sapiens), P46063; AID 2549, 2010; Potency, µM (doses to about 57.3 µM), actives largely listed as inhibitors; actives 0.54% (n = 240,000); note: nearly all actives have a fitted effect of over 30% in size
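RECQ1T1 50 nM; forked duplex (20 bp + 30-nt ss tails) 200 nM, ATP 2 mM final; pH 8.0, 2 mM MgCl2, 2.5 ug/ml poly(dI-dC); 15 min compound preincubation; discontinuous kinetic read over 2 h at RT.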
BLM inh: qHTS Assay for Inhibitors of Bloom's syndrome helicase (BLM). RecQ-like DNA helicase BLM (Homo sapiens), P54132. AID 2528, 2010. recombinant BLM DNA unwinding, fluorescence dequenching. Potency, µM (titrated, usually from 56.1 µM), actives largely listed as inhibitors. actives 0.2% (n = 350,000); note: nearly all actives have a fitted effect of over 35% in size
APE1 dye cs: Counterscreen for APE1 Inhibitors: Fluorescent Dye Displacement Assay. AID 2564, 2010. Potency, µM (top dose mostly 28.5 µM), hits mostly inhibitors. shares compounds with APE1 inh-1. actives 7% (n = 480). DNA fluorescent dye displacement counterscreen, fluorescence;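 note: loss of thiazole orange fluorescence as the dye is displaced from duplex DNA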
Endo IV inh: Counterscreen for APE1 Inhibitors: qHTS Assay for Inhibitors of Endonuclease IV; shares compounds with APE1 inh-1; Potency, µM (series often up to 27.1 µM), actives largely listed as inhibitors; AID 2565, 2010; actives 4% (n = 560); E. coli Endo IV, fluorogenic AP-site DNA cleavage
APE1 inh-2: Confirmation qHTS Assay for Inhibitors of the Human Apurinic/apyrimidinic Endonuclease 1 (APE1); shares compounds with APE1 inh-1; purified APE1, fluorogenic abasic-site DNA cleavage; Potency, µM (top dose mostly 57.1 µM), most hits filed as inhibitors; actives 44% (n = 750); AID 2572, 2010; note: nearly all actives have a fitted effect of over 30% in size
APE1 FP inh: qHTS FP-Based Assay for Inhibitors of the Human Apurinic/apyrimidinic Endonuclease 1 (APE1) | actives 7% (n = 480) | Potency, µM (doses to about 28.5 µM), actives largely listed as inhibitors | APE1 binding to TAMRA-labelled double-stranded DNA, fluorescence polarization displacement | shares compounds with APE1 inh-1
Of the large screens only hits and unclear results are named; the others gave an inactive call (follow-up assays come after a bar, where shown); ! = not confirmed by another sample. Many of the other results were omitted from the sample, so hits are more common in it than they were. Unless noted, calls come from the whole dose curve; as a rule, active = well fitted curve in the direction sought with a large enough effect; inconclusive = small, poorly fitted or top-dose-only effect, or another doubt; inactive = no such curve, though single readings can be large; an effect the other way counts as inactive or inconclusive.

Oc1ccc(/C=N/N2CCCCC2)c(O)c1O	none (no result: KDM4E inh, TDP1 inh, L3MBTL1 inh, RECQ1 inh)
O=C(COC(=O)c1ccc([N+](=O)[O-])s1)NCCc1ccccc1	L3MBTL1 inh inconclusive, APE1 inh-1 inconclusive (no result: KDM4E inh, RECQ1 inh, BLM inh)
COc1ccc(NC(=O)c2ccco2)cc1NC(=O)c1ccc(OC(C)C)cc1	none (no result: KDM4E inh, L3MBTL1 inh, APE1 inh-1, RECQ1 inh)
Cc1ccc(NC(=O)CN2C(=O)N/C(=C\c3cccn3-c3ccc([S+](N)(=O)[O-])cc3)C2=O)cc1	none (no result: KDM4E inh, TDP1 inh, L3MBTL1 inh, RECQ1 inh, BLM inh)
O=C(Nc1ccccc1)Nc1nc(Nc2cc(F)cc(F)c2)nc(NC2CCCC2)n1	none (no result: KDM4E inh, L3MBTL1 inh, APE1 inh-1, RECQ1 inh, BLM inh)
COc1cccc(C2c3c(ncn(-c4cccc(F)c4)c3=N)Oc3ccc4ccccc4c32)c1 (centres undefined)	none (no result: KDM4E inh, L3MBTL1 inh, APE1 inh-1, RECQ1 inh, BLM inh)
CCN(C/C=C/C#CC(C)(C)C)Cc1cccc(OCc2cc(-c3ccsc3)cs2)c1	none (no result: KDM4E inh, L3MBTL1 inh)
Oc1ccc(/C=N/N2CCOCC2)c(O)c1O	KDM4E inh 25µM, TDP1 inh inconclusive, L3MBTL1 inh 14µM, APE1 inh-1 7.1µM | APE1 dye cs inactive | Endo IV inh inactive | APE1 inh-2 inconclusive | APE1 FP inh inactive
CCn1cc(C(=O)NCc2ccco2)c(=O)c2cc(F)c(N3CCN(C(=O)c4ccco4)CC3)cc21	KDM4E inh inconclusive, TDP1 inh 40µM, APE1 inh-1 inconclusive | APE1 inh-2 inconclusive
CCCCn1c(C)cc2c(c1=O)[C@H]1O[C@](CCCC)(Cc3cc(OC)c(OC)cc31)O2	none (no result: KDM4E inh, TDP1 inh, L3MBTL1 inh, RECQ1 inh)
CC(C)[C@H](NC(=O)[C@@H]1CSSC[C@H](NC(=O)[C@H](CC(=O)O)NC(=O)[C@H](C)NC(=O)[C@@H](NC(=O)CNC(=O)[C@H](C)N)[C@@H](C)O)C(=O)N[C@@H](Cc2ccccc2)C(=O)N[C@@H](Cc2c[nH]c3ccccc23)C(=O)N[C@@H](CCCCN)C(=O)N[C@@H](Cc2ccc(O)cc2)C(=O)N1)C(=O)O	none (no result: KDM4E inh, L3MBTL1 inh)
CC1=N/C(=C/c2ccco2)C(=O)O1	KDM4E inh inconclusive, TDP1 inh 5.6µM, APE1 inh-1 25µM, RECQ1 inh inconclusive (no result: L3MBTL1 inh) | APE1 dye cs inactive | Endo IV inh inactive | APE1 inh-2 35µM | APE1 FP inh inactive
O=C(O)C1C2C=CC(CC2)C1C(=O)O (centres undefined)	TDP1 inh 10µM, APE1 inh-1 13µM (no result: L3MBTL1 inh) | APE1 inh-2 inconclusive
